Values joined by “and” are separate entries in the source; they are usually repeats but may differ in a detail not shown here. Equal values may be shown once. Results filed as inconclusive are left out. Where a call stands in place of a potency, no number is given. A structure can be active in one record and inactive in another. Active and inactive are the calls of the source. Calls come from the whole dose curve; as a rule, active = well fitted cell-killing curve with a large enough effect in the repeat runs; inconclusive = weak or mixed curves; inactive = flat fitted curve, though single readings scatter.
Assay: qHTS RealTime-Glo MT Cell Viability Assay in HepG2 cells - 24 hour (AID 1224867); note: nearly all actives have a fitted effect of over 50% in size
Conditions: RealTime-Glo luminescence; series mostly up to 76.8 µM
Source text: U.S. Tox21 Program National Center for Advancing Translational Sciences [NCATS] NIH Chemical Genomics Center [NCGC] U.S. Environmental Protection Agency [EPA] National Institutes of Environmental Health Sciences [NIEHS] National Toxicology Program [NTP] U.S. Food and Drug Administration [FDA] Tox21 Assay Overview: Measure of cell viability is critical in the cell-base assay. Analysis of cell viability is necessary for the characterization of cell responses to cytotoxic drugs and environmental stress. A RealTime-Glo MT Cell Viability Assay to monitor cell viability in real time of continues cell culture during 40 hours of compound treatment was used to screen Tox21 10K library compounds in HepG2 cells. The RealTime-Glo MT Cell Viability Assay is a nonlytic, homogeneous, bioluminescent method to measure cell viability in real time using a simple, plate-based method. The assay involves adding NanoLuc luciferase and a cell-permeant prosubstrate to cells in culture. Viable cells reduce the proprietary prosubstrate to generate a substrate for NanoLuc luciferase. This substrate diffuses from cells into the surrounding culture medium, where it is rapidly used by the NanoLuc Enzyme to produce a luminescent signal. The signal correlates with the number of viable cells, making the assay well suited for cytotoxicity studies.
Tox21 Assay Protocol Summary: The mixture of HepG2 cell suspension and reagents were dispensed at 600cells/6 ul/well in 1536-well tissue culture treated black solid bottom plates using a Multidrop dispenser. After the assay plates were incubated at a 37 C/5% CO2 incubator for 5 hours, 23 nL of compounds dissolved in DMSO, positive and negative controls was transferred to the assay plate by a pintool work station. The plates were incubated at 37 C for 40 hours. The luminescence intensity were measured at 0h, 8h, 16h, 24h, 32h and 40h time points using ViewLux plate reader during compound treatment.
Potency is the fitted concentration of half-maximal effect.

SMILES	Potency	activity change, negative = cytotoxicity
O=C(O)c1cc(I)cc(I)c1I	inactive	–
CCCCOC(=O)CCC(=O)OCCCC	inactive	–
CCCCCCCCCCCCN=C(N)N	–	-4.51% [at 2.72 µM] (inactive)
CCOP(=S)(OCC)SCSc1cc(Cl)ccc1Cl	inactive	–
CC(Oc1cc(Cl)c(Cl)cc1Cl)C(=O)O (stereo not given)	inactive	–
Cc1ncc(C[n+]2csc(CCO)c2C)c(N)n1	inactive	–
COP(=O)(OC)OC(Br)C(Cl)(Cl)Br (stereo not given)	inactive	–
Cc1nc(N(C)C)nc(OC(=O)N(C)C)c1C	inactive	–
C=CCc1ccc(OC(=O)Cc2ccccc2)c(OC)c1	inactive	–
O=C1NC(=O)C(=O)C(=O)N1	inactive	–
CC(C)c1ccc(NC(=O)N(C)C)cc1	inactive	–
NC(=O)CF	inactive	–
Clc1ccc(Cl)c(Cl)c1	inactive	–
CCCCNC(=O)OCC#CI	7.72 µM (active) and 3.89 µM (active)	–
CC(C)(C)NCC(O)c1ccccc1Cl (stereo not given)	inactive	–
CCOc1cccc(C2(N3CCN(c4ccccc4)CC3)CCC(C)CC2)c1 (stereo not given)	inactive	–
C=CCSSCC=C	inactive	–
CC(C)(C#N)C(C)(C)C#N	inactive	–
CCNC(=O)NC(=O)/C(C#N)=N/OC	inactive	–
CC(C)(C)CC(C)(C)c1ccc(O)cc1	46.2 µM (active) and inactive	–

SMILES	Potency	activity change, negative = cytotoxicity
ClCc1ccccc1Cl	inactive	–
C[C@H](N)[C@H](O)c1ccc(O)c(O)c1	inactive	–
O=C1c2ccccc2C(=O)N1SC(Cl)(Cl)Cl	34.2 µM (active) and 13.8 µM (active)	–
CC(C)(C)c1ccc(CCOc2ncnc3ccccc23)cc1	inactive	–
C#CC(O)(C=CCl)CC (stereo not given)	inactive	–
NNCCO	inactive	–
CCC1CCC(=O)O1 (stereo not given)	inactive	–
C=CCOCC1CO1 (stereo not given)	inactive	–
CC(O)CN1CCN(CC(=O)[O-])CCN(CC(=O)[O-])CCN(CC(=O)[O-])CC1.[Gd+3] (stereo not given)	inactive	–
CNC(=O)Oc1cccc(N=CN(C)C)c1	inactive	–
[Cl-].[Cl-].[Hg+2]	48.8 µM (active) and 3.47 µM (active)	–
C=CC(=O)NC(C)(C)CC(C)=O	inactive	–
OCCCl	inactive	–
Cc1nnc(-c2ccccc2)c(=O)n1N	inactive	–
CN[C@@H](C)[C@H](O)c1ccccc1	inactive	–
CCOP(=O)(O)C(N)=O	inactive	–
O=P(OCC(Br)CBr)(OCC(Br)CBr)OCC(Br)CBr (stereo not given)	inactive	–
CN(C1CCCCC1)C1CCCCC1	inactive	–
COC(=O)Cc1ccccc1	inactive	–
CCCCCCCCn1sccc1=O	43.7 µM (active) and 16.2 µM (active)	–

— PubChem BioAssay (Tox21)
